This is an account of results in PubChem BioAssay AID686933 (National Center for Advancing Translational Sciences (NCATS), 2013).

Records with an inconclusive call do not appear. Unmarked numbers belong to inactive results. Active and inactive are the calls of the source. The call rests on the fitted dose curve; in most records, active means well fitted inhibition curve with a large enough effect; inconclusive means small, poorly fitted or top-dose-only effect; inactive means flat fitted curve, though single readings scatter.

This assay deals with Luciferin 4-monooxygenase (Photinus pyralis) (UniProt P08659). As to the kind of experiment: qHTS screen for small molecules that inhibit ELG1-dependent DNA repair: SAR in Biochemical Luciferin Assay. Particulars: purified firefly luciferase, luciferin luminescence counter-screen; series mostly up to 57.5 µM; activity change, negative = inhibition: at the top concentration. The text has this:
Cancer cells divide rapidly compared to normal cells in the body. During cell division, cancer cells need to duplicate their genome by DNA replication. The failure of genome duplication leads to cancer cells' death. Therefore, inhibitors of DNA replication could specifically kill cancer cells. Based on this concept, many chemotherapeutic agents were developed and have been used to treat cancer patients. However, there are a limited number of agents available in the clinical setting, and some of those that do exist have low efficacy and severe side effects. Therefore, if we can find the compounds that effectively block DNA replication either by directly damaging DNA or by inhibiting other cellular mechanisms, the options for cancer treatment will be broadened. With this in mind, we developed a quantitative high-throughput ELG1-luciferase reporter gene assay. Small molecules that specifically block ELG1 function in response to DNA damage can be identified by monitoring the suppression of luciferase activity. Since ELG1 defines a pathway for repairing DNA damage, agents blocking ELG1 function can be used to sensitize cancer cells to chemotherapeutic agents whose mechanism of action involves the induction of DNA damage. This counter assay is a luciferase assay, that following treatment with putative ELG1 antagonists, aims to eliminate luciferase enhancers/inhibitors. NIH Molecular Libraries Probe Production Network [MLPCN] NIH Chemical Genomics Center [NCGC] MLPCN Grant: R03 MH092164 Assay Provider: Kyungjae Myung, NHGRI, NIH
3 uL of substrate reagent will be pipetted into each well in 1536-well white, solid-bottom plates using a FRD dispenser, followed by addition of 23 nL of DMSO or compounds by pintool. After compound addition, 1 µL of luciferase will be added into the wells. The plates will be read in a ViewLux CCD-based plate reader.
On the technique in general: Quantitative high-throughput screening tests each substance at several concentrations.
For `Cc1csc(CNc2ncnc3ccc(-c4ccoc4)cc23)c1`, the “activity change, negative = inhibition” value is -18.3%.
Same read-out and setting: in the case of `COc1ccc(C2=Nn3c(nnc3-c3ccccc3OC)SC2)cc1OC` it was 6.27%.
Turning to `Cc1nc(Nc2nc3ccccc3o2)nc2c1CCCC2`, the Potency is 651 nM (active).
For the molecule `CN(Cc1ccco1)c1ncnc2ccc(-c3cccc(Cl)c3)cc12`, the “activity change, negative = inhibition” value is -10.7%.
Same read-out and setting: under `O=C(COc1ccccc1F)Nc1ccc(-c2nc3ccccc3s2)cc1` stands -25.4%; under `COc1cc2c(cc1OC)C1C(=O)c3c(O)cc4c(c3OC1CO2)C=CC(C)(C)O4` (stereo not given), -5.2%; under `COc1ccc(OC)c(-c2nnc3n2N=C(c2ccc(OC)c(OC)c2)CS3)c1`, 4.84%.
For `O=C(Nc1ccccn1)c1sc2ccccc2c1Cl`, the Potency was 164 nM (active).
Consider `c1cncc(CNc2ncnc3ccc(-c4ccoc4)cc23)c1`, for which the “activity change, negative = inhibition” value was -6.33%.
Still for that read-out and setting: in the case of `CC(/C=C/C(=O)NO)=C\[C@@H](C)C(=O)c1ccc(N(C)C)cc1` it was -28.1%.
Consider `O=c1[nH]c(-c2ccc(-c3cccc(Cl)c3)o2)nc2ccccc12`, for which the Potency is 461 nM (active).
`CS[C@@H]1SC[C@H]2C(=O)N(C)C(C(C)C)C(=O)OC[C@@H](NC(=O)c3cnc4ccccc4n3)C(=O)N[C@@H](C)C(=O)N(C)[C@H]1C(=O)N(C)C(C(C)C)C(=O)OC[C@@H](NC(=O)c1cnc3ccccc3n1)C(=O)N[C@@H](C)C(=O)N2C` (stereo not given in full): the “activity change, negative = inhibition” value was -3.21%.
Still for that read-out and setting: under `N#Cc1ccc(-c2ccc(-c3nc4ccccc4c(=O)[nH]3)o2)cc1` stands 0.924%.
For `CN(C)c1cccc(-c2ccnc(N3CCC(C(N)=O)CC3)n2)c1`, the Potency is 16400 nM (active).
Regarding `OCC1OC(n2cnc3c(=S)nc[nH]c32)C(O)C1O` (stereo not given), the “activity change, negative = inhibition” value was 4.5%.
